For some assays here: Results with a measured potency or affinity are listed apart.
Tests used:
Design in all cases: scale not given: direction of the effect not stated beside the values
[1] = molecular target: Protein translocase subunit SecA (Escherichia coli (strain K12)) (UniProt P10408); test: Assay to Identify E. coli SecA ATPase Inhibitors; assay type: functional; settings: 30 µM
[2] = molecular target: T1, Ubiquitin-activating enzyme e1, putative (Leishmania donovani (strain BPK282A1)) (UniProt E9BSI1); test: Leishmania donovani Ubiquitin Activating Enzyme (LdE1); assay type: functional; settings: 30 µM
T1 sequence (whole entry): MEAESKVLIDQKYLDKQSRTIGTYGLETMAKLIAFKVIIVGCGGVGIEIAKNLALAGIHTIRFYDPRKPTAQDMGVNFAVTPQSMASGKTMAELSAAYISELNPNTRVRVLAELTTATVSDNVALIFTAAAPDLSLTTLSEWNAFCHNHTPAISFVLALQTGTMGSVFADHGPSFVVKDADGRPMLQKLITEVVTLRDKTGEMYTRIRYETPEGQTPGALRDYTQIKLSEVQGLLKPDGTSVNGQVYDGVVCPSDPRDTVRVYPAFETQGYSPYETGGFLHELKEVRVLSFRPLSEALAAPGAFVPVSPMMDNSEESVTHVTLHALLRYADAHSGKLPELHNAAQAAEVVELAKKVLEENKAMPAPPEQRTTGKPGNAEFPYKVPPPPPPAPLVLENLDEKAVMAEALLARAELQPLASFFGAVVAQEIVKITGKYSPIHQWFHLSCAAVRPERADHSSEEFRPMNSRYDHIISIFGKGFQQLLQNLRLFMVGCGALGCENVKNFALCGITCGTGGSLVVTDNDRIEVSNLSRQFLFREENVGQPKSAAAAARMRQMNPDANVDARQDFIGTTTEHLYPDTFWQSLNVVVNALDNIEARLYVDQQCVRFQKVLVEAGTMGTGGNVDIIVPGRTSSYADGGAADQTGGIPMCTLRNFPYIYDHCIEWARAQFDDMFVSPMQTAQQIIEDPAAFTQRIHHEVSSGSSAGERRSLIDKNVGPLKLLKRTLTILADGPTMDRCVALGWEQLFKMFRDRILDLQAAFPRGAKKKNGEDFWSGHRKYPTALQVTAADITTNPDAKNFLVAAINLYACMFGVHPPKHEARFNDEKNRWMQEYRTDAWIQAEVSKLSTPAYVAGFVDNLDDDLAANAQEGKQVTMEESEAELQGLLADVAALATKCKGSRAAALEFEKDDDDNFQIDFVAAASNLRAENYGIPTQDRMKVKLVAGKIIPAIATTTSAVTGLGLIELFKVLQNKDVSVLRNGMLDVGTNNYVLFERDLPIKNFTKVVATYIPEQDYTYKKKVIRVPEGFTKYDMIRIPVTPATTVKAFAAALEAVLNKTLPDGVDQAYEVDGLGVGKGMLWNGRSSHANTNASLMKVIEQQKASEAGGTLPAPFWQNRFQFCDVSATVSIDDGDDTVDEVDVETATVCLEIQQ

[3] = molecular target: AMP-activated protein kinase, AMPK (Homo sapiens) (UniProt P54646+O43741+P54619+Q9UGJ0+Q9Y478+Q13131+Q9UGI9); test: AMP-dependent Kinase enzyme assay. An in vitro enzyme assay that detects ADP turnover that is directly proportional to AMPK activity. This uses naive AMPK that is activated during the assay with MK-8722; assay type: functional; settings: 30 µM
[4] = molecular target: Sialic acid-binding Ig-like lectin 9 (Homo sapiens) (UniProt Q9Y336); test: Hs-Siglec9 ALPHAscreen SOP 20170721; settings: 10 µM
Sialic acid-binding Ig-like lectin 9 (Homo sapiens), sequence (Q9Y336 whole entry): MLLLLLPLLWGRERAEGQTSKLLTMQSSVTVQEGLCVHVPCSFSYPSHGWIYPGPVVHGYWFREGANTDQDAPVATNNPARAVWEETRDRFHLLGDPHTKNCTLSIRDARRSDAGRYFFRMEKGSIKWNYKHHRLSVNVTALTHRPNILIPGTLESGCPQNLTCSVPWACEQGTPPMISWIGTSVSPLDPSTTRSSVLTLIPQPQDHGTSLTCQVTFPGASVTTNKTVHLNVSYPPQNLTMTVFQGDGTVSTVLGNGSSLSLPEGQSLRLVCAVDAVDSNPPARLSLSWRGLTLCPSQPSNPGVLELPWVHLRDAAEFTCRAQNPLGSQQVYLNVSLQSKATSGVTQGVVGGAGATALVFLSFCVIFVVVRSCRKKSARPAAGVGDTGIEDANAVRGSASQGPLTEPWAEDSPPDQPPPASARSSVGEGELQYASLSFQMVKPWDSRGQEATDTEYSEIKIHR

Trypanosoma cruzi = test: Trypanosoma cruzi phosphomannomutase and mannose-1-phosphate guanylyltransferase assay; assay type: functional; settings: 10 µM
[5] = molecular target: T2, Arginase-2, mitochondrial (Homo sapiens) (UniProt P78540); test: in vitro enzyme assay to detect the production of urea directly proportional to the activity of Arginase II; assay type: functional; settings: 33.3 µM; further: in the data most compounds retested in dose-response had high values
T2 sequence (whole entry): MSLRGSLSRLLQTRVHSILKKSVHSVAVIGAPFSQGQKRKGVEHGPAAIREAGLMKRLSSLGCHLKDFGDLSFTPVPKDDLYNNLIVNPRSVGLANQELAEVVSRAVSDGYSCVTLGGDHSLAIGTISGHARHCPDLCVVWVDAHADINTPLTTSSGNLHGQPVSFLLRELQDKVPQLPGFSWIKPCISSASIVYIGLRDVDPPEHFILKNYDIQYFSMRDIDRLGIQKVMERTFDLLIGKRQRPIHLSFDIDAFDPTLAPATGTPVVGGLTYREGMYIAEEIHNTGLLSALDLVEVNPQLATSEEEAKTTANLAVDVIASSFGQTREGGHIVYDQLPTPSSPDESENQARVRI

[6] = molecular target: T3, Proteasome subunit beta (Trypanosoma cruzi) (UniProt O96673); test: Trypanosoma cruzi proteasome chymotrypsin-like activity (TcProtChymo) assay.; further: in the data most compounds retested in dose-response had high values; assay type: functional; settings: 9.37 µM
T3 sequence (whole entry): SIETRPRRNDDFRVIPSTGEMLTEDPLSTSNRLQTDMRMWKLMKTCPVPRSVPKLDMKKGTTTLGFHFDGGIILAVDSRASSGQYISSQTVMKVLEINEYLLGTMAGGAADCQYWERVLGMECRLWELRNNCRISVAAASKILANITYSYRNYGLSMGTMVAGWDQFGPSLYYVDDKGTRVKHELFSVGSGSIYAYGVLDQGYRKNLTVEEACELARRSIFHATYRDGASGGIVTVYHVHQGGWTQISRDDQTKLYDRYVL

Homo sapiens = species on record: Homo sapiens; test: To identify inhibition of the IFN signalling (Jak-Stat) pathway via expression of an eGFP reporter gene under the control of an IFN-stimulated response element (ISRE) containing MxA promoter.; assay type: functional; settings: 30 µM
[7] = molecular target: T4, Tyrosyl-tRNA synthetase, putative (Trypanosoma cruzi (strain CL Brener)) (UniProt Q4DSP6); test: Trypanosoma cruzi tyrosyl tRNA synthetase (TcYRS) _High Tyrosine SOP; assay type: functional; settings: 30 µM; further: in the data most compounds retested in dose-response had high values
T4 sequence (whole entry): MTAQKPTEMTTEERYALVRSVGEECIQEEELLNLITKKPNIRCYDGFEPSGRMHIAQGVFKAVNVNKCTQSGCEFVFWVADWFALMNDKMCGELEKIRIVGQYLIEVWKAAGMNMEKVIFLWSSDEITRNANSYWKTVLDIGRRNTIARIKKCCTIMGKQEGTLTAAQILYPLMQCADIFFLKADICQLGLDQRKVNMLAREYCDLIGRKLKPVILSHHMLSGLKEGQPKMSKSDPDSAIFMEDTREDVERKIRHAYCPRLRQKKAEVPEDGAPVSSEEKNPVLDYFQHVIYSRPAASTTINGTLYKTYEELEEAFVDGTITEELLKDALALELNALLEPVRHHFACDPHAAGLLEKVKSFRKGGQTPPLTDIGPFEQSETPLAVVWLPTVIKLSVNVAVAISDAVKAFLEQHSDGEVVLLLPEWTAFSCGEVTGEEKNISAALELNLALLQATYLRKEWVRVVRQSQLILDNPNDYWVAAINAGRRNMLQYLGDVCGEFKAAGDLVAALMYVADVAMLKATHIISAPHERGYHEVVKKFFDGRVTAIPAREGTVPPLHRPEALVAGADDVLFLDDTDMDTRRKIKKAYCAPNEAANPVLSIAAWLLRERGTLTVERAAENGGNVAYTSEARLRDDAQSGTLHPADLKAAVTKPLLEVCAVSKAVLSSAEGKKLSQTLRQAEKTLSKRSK

[8] = molecular target: T4, Tyrosyl-tRNA synthetase, putative (Trypanosoma cruzi (strain CL Brener)); test: Trypanosoma cruzi tyrosyl tRNA synthetase (TcYRS) SOP; assay type: functional; settings: 30 µM
[9] = molecular target: Chromo domain-containing protein 1 (Saccharomyces cerevisiae (strain ATCC 204508 / S288c) (Baker's yeast)) (UniProt P32657); test: ScCHD-1 Enzyme Inhibition Assay; assay type: functional; settings: 30 µM; further: in the data most compounds retested in dose-response had high values
Chromo domain-containing protein 1 (Saccharomyces cerevisiae (strain ATCC 204508 / S288c) (Baker's yeast)), sequence (P32657 whole entry, the tested form may be a part): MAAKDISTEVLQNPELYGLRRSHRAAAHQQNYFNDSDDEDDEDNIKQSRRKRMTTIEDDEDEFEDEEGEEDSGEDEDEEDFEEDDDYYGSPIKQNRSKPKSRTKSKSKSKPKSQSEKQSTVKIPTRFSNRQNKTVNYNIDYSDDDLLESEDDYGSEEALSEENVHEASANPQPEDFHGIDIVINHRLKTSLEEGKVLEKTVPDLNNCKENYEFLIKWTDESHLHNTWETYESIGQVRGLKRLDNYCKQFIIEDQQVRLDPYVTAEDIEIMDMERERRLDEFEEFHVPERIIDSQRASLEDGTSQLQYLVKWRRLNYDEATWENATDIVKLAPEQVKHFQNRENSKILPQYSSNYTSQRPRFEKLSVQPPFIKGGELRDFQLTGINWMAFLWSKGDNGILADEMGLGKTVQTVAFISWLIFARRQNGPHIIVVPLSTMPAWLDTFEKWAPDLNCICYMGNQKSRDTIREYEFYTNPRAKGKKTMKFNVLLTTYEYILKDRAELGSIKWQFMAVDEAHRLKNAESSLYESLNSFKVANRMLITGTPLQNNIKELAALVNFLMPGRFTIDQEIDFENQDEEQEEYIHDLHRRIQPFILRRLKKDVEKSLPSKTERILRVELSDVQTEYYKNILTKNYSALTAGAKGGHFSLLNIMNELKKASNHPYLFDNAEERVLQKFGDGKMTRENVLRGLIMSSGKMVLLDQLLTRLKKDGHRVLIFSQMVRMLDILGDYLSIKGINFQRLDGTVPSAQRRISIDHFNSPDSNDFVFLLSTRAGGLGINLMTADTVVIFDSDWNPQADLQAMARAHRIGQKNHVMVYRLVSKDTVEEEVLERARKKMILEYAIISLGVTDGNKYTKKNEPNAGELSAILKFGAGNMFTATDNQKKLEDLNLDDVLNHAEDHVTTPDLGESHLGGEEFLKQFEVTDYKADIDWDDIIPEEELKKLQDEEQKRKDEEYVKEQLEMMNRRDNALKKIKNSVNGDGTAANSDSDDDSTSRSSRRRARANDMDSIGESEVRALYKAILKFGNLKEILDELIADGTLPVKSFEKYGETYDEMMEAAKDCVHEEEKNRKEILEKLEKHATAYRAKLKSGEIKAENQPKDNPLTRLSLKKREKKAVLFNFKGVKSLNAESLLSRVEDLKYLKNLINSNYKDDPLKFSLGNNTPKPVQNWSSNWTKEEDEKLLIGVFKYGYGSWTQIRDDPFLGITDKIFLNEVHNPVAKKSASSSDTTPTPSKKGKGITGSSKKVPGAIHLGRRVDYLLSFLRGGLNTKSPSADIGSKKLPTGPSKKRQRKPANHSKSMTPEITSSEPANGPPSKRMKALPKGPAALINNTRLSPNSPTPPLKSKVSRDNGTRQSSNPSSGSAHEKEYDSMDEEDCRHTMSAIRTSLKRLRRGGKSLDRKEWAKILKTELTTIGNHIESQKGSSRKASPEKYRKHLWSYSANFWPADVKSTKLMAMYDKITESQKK

Protein translocase subunit SecA (Escherichia coli (strain K12)), sequence (P10408 whole entry): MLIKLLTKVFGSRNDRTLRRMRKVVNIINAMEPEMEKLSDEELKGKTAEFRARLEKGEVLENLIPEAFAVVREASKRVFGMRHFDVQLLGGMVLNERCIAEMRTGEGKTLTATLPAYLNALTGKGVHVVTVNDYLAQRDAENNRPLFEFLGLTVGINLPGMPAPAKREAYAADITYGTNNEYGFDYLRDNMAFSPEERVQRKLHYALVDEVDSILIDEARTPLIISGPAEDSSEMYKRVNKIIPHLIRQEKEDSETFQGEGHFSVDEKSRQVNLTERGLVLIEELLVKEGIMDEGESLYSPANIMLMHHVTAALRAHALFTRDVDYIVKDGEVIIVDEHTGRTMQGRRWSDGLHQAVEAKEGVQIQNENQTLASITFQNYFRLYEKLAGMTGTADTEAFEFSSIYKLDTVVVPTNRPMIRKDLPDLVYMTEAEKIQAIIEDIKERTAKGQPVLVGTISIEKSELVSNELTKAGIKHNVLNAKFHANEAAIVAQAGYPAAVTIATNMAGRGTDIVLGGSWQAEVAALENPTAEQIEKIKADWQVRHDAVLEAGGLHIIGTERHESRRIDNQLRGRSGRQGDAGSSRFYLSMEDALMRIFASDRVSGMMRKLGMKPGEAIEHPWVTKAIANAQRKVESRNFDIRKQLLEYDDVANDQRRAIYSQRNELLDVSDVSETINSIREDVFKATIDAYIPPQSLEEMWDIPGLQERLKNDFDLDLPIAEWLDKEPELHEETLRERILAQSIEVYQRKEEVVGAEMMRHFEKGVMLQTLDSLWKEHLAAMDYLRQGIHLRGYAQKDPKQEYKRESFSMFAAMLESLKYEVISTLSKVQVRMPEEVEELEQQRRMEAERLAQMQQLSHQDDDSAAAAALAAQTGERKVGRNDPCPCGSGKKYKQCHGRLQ

Row | Structure (SMILES) | Percent Effect [1] | Percent Effect [2] | Percent Effect [3] | Percent Effect [4] | Percent Effect (Trypanosoma cruzi) | Percent Effect [5] | Percent Effect [6] | Percent Effect (Homo sapiens) | Percent Effect [7] | Percent Effect [8] | Percent Effect [9]
1 | O=C(C1=CCCC1)N1CCO[C@H]2[C@@H](Oc3ccccn3)CC[C@@H]21 | -2.61% | 13.3% | 4.5% | 0.0747% | 0.787% | 3.96% | 9.96% | 9.01% | 7.45% | 16.7% | -3.61%
2 | Cn1c(C(=O)N2CCC(C(=O)N3CCCC3)CC2)c(Cl)c2ccccc21 | -4.1% | 5.33% | -1.92% | 6.11% | 2.82% | 2.6% | 25.5% | 0.0464% | 8.2% | 13.6% | -6.83%
3 | Cc1nc(CN2CCCn3c(nc(Cn4ccnc4)cc3=O)C2)cs1 | -3.95% | 12% | 7.35% | 0.752% | -0.393% | 1.23% | 5.36% | -26.2% | -1.06% | 0% | -4.76%
4 | Cc1cncc(C(=O)N2CCCCC2c2nc(C)cs2)c1 (configuration not stated) | -4.34% | -36.4% | -2.13% | 4.39% | 8.99% | 3.92% | 9.29% | 16.2% | 9.71% | 21.9% | -10.7%
5 | COCC1c2c(cnn2C)CCN1Cc1ccc(F)cc1 (configuration not stated) | -4.38% | -2.7% | 1.18% | -3.56% | -2.93% | 1.25% | 5.66% | -1.22% | 5.94% | 8.54% | 2.82%
6 | Cc1nn(C)c2c(=O)n(CC(=O)Nc3cc(Cl)cc(Cl)c3)nnc12 | 0.37% | 12% | 0.0353% | 1.72% | -6.29% | -1.58% | 19.6% | 12.4% | 2.12% | 10.3% | -8.24%
7 | C[C@@H]1CN(C(=O)c2ccsc2)C[C@]12CCN(c1ccsc1)C2=O | -3.14% | 0% | 13.8% | -0.135% | -3.54% | -1.63% | 2.91% | 5.8% | 5.32% | 3.85% | 0.408%
8 | O=C(Cc1ccc(F)cc1)N1CCCCC1c1ccn2ccnc2n1 (configuration not stated) | -2.25% | -1.35% | 14.8% | 2.79% | -2.96% | -1.16% | 9.83% | 10.1% | 0% | -1.3% | -17.6%
9 | CC(C)c1ccc(OCn2ccc(C(=O)N3CCCC3)n2)cc1 | -3.25% | 10.4% | 1.81% | 12.1% | 6.2% | -81.4% | 12.5% | 52.2% | 3.23% | 8.64% | -6.24%
10 | Cn1cc(Cl)cc1C(=O)N1CCN(Cc2ccsc2)CC1 | -0.357% | 5.26% | 5.58% | -5.04% | 4.13% | 0.766% | -1.67% | -2.56% | 2.45% | 4.88% | -0.287%
11 | CO[C@H]1CN(Cc2cccc(C#N)c2)[C@@H]2COC[C@H]12 | -3.41% | 8% | -0.964% | 2.51% | 0.965% | -48.9% | 7.52% | -21.7% | 5.21% | 22.5% | -5.96%
12 | Cc1cnn(CCNCc2cccnc2)c1 | -3.48% | -11.4% | 6.23% | 2.04% | -2.36% | 1.5% | 8.92% | 16.9% | 2.08% | 7.59% | -6.41%
13 | CSc1cc2c(cc1NC(=O)NCC(C)(C)C(N)=O)OCCO2 | -3.46% | 0% | 0.42% | -2.41% | -3.91% | -28.8% | 12.8% | -6.09% | -27.7% | 6.1% | 0.589%
14 | CCOCCCNc1nc(O)cc(C2CC(=O)N(C)C2)n1 (configuration not stated) | -3.32% | 6.76% | -1.4% | 1.36% | 3.95% | -4.41% | 9.83% | -10.5% | 1.07% | 9.09% | -25.9%
15 | CCc1ncc(CNC2CC(=O)N(CCc3cccc(Cl)c3)C2)cn1 (configuration not stated) | -5.45% | 13.7% | -3.73% | 5.67% | 7.54% | -3.59% | 6.76% | 0.221% | 6.25% | 11.1% | -2.3%
16 | Cc1ccc(CS(=O)(=O)N2CC[C@H]3[C@H]2CCN3C)cc1 | 1.22% | 13.7% | -1.19% | 9.36% | 6.35% | -0.399% | 14.5% | -5.72% | 6.25% | 16.1% | -5.83%
17 | COc1ccccc1CC1CCCN(CCC#N)C1 (configuration not stated) | -3.04% | 5.2% | -0.847% | 2.02% | 3.82% | 4.42% | -6.39% | 8.44% | 2.86% | 11.8% | -9.24%
18 | Cc1ccccc1CNc1nc(O)cc(C2CC(=O)N(C)C2)n1 (configuration not stated) | 3.9% | 6.76% | 3.36% | -2.99% | -44.5% | 4.87% | 13.1% | 8.17% | 2.15% | 9.09% | -10.8%
19 | Cc1ccc(CN2CCc3ncnc(C4CCOC4)c3CC2)s1 (configuration not stated) | 1.24% | 10.7% | 1.52% | 6.88% | -2.51% | -41.4% | 5.98% | 18.1% | 5.21% | 25% | -6.72%
20 | CCCc1nc(C(C)(C)NC(=O)C2CC(=O)N(CC3CC3)C2)no1 (configuration not stated) | -3.09% | 10.8% | -4.68% | -4.84% | -6.78% | 2.4% | -5.75% | 14.8% | 2.97% | 11% | 5.6%
21 | O=C(Nc1cnn(CCN2CCOCC2)c1)c1ccccc1O | -4.19% | 26.3% | -17.4% | 2.22% | 3.57% | 4.6% | 16.9% | -2.35% | 6.37% | 19.5% | -12.5%
22 | Cc1ccc(C(=O)N2CCn3cc(CN4CCCCC4)nc3C2)o1 | -1.62% | -2.6% | 0.425% | -11.1% | -1.48% | 21.3% | 5.57% | 1.99% | -4.23% | -6.41% | 8.37%
